{"source": "PubChem BioAssay (NCATS)", "note": "Records with an inconclusive call do not appear. Values without a mark were called inactive. Active and inactive are the calls of the source. The call rests on the fitted dose curve; in most records, active means well fitted cell-killing curve with a large enough effect; inconclusive means small, poorly fitted or top-dose-only effect; inactive means flat fitted curve, though single readings scatter. Potency means the concentration at half of the fitted maximal effect."}
{"test": "Cell Viability - LYMP2-019 (AID 973); further: nearly all actives have a fitted effect of over 55% in size;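 on activity change, negative = cytotoxicity: 0% = DMSO alone and full effect = 92 µM tetraoctylammonium bromide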", "details": "LYMP2-019 lymphoblastoid cell line viability; series mostly up to 92.2 µM; activity change, negative = cytotoxicity: at the top concentration", "from_the_text": "NIH Chemical Genomics Center [NCGC]\nNIH Molecular Libraries Screening Centers Network [MLSCN]\nNational Institutes of Environmental Health Sciences [NIEHS]\nNational Toxicology Program [NTP]\nWe have developed a 1536-well cell-based assay for quantitative high throughput screening (qHTS) against a number of cell lines to determine in vitro cytotoxicity of small molecules. This particular assay uses a human lymphoblastoid cell line (LYMP2-019) purchased from Coriell Institute for Medical Research.\nNCGC Assay Protocol Summary:\nThe CellTiter-Glo luminescent cell viability assay (Promega) is a homogeneous method to measure the number of viable cells in culture. The end point readout of this assay is based on quantitation of intracellular ATP, an indicator of metabolic activity, using the luciferase reaction. Luciferase catalyzes the oxidation of beetle Luciferin to oxyluciferin and light in the presence of ATP. The luminescent signal is proportional to amount of ATP present.\nUsing the CellTiter-Glo luminescent cell viability assay, the amount of cellular ATP was measured in the lymphoblastoid cell line with complete culture medium following compound treatment for 24 hours. The assay was performed in opaque white Kalypsys 1536-well plates. In the screen, tetraoctylammonium bromide was used as positive control. Library compounds were measured for their ability to cause acute toxicity in the cell line, as reflected by a decrease in intracellular ATP levels, in a concentration-dependent manner. […] AC50 values were determined from concentration-response data modeled with the standard Hill equation.\nqHTS protocol for CellTiter Glo lymphoblastoid cellular assay\n[Step] [Parameter] [Value] [Description]\n1. Reagent; 5 uL; 2500 lymphoblastoid cells/well\n2. Time; 5 hr; 37 C incubation\n4. Controls; 23 nL; Tetraoctylammonium bromide 6.4pM to 92 uM\n5. Time; 24 hr; 37 C incubation\n6. Reagent; 5 uL; CellTiter Glo reagent\n7. Time; 30 min; Room Temperature\n8. Detection; Luminescence; Viewlux plate reader\nKeywords: cell viability, cytotoxicity, lymphoblastoid cell line, luminescence, NTPHTS, NTPHTS_NCGC, NIEHS, DSSTox, MLSMR, MLSCN, NIH Roadmap, qHTS, NCGC", "units": {"activity change, negative = cytotoxicity": "%"}}
{"smiles": "C[C@@H]1CC[C@@]2(OC1)O[C@H]1[C@@H](O)[C@H]3[C@@H]4CC[C@H]5C[C@@H](O[C@@H]6O[C@H](CO)[C@H](O[C@@H]7O[C@H](CO)[C@@H](O)[C@H](O[C@@H]8OC[C@@H](O)[C@H](O)[C@H]8O)[C@H]7O[C@@H]7O[C@H](CO)[C@@H](O)[C@H](O[C@@H]8O[C@H](CO)[C@@H](O)[C@H](O)[C@H]8O)[C@H]7O)[C@H](O)[C@H]6O)[C@H](O)C[C@]5(C)[C@H]4CC[C@]3(C)[C@H]1[C@@H]2C", "Potency": "12.6 µM (active)"}
{"smiles": "O=[N+]([O-])c1cc(C(F)(F)F)cc([N+](=O)[O-])c1Cl", "Potency": "31.6 µM (active)"}
{"smiles": "O=Nc1ccc(Nc2ccccc2)cc1", "Potency": "3.98 µM (active)"}
{"smiles": "O=C(O)C1C(C(=O)O)C2(Cl)C(Cl)=C(Cl)C1(Cl)C2(Cl)Cl", "note": "(configuration not stated)", "activity change, negative = cytotoxicity": -7.94}
{"smiles": "FC(F)(F)c1ccc(Cl)cc1", "activity change, negative = cytotoxicity": -1.6}
{"smiles": "Clc1ccc(C(c2ccc(Cl)cc2)C(Cl)Cl)cc1", "activity change, negative = cytotoxicity": -18.3}
{"smiles": "[CH3][Hg][Cl]", "Potency": "5.01 µM (active)"}
{"smiles": "N#CSCSC#N", "Potency": "5.01 µM (active)"}
{"smiles": "C#CCO", "activity change, negative = cytotoxicity": -7.5}
{"smiles": "O=[N+]([O-])C(Br)Br", "Potency": "10 µM (active)"}
{"smiles": "c1cc(OCC2CO2)cc(OCC2CO2)c1", "note": "(configuration not stated)", "Potency": "39.8 µM (active)"}
{"smiles": "N#CC(Cl)Cl", "Potency": "15.8 µM (active)"}
{"smiles": "Nc1ccccc1C(=O)OCCc1ccccc1", "activity change, negative = cytotoxicity": -8.68}
{"smiles": "ClC1=C(Cl)C(Cl)(Cl)C(Cl)=C1Cl", "Potency": "6.31 µM (active)"}
{"smiles": "c1ccc2cc3c(cc2c1)-c1cccc2cccc-3c12", "activity change, negative = cytotoxicity": -7.1}
{"smiles": "Oc1c(Br)c(Br)c(Br)c(Br)c1Br", "activity change, negative = cytotoxicity": -21.9}
{"smiles": "OC(c1ccc(Cl)cc1)(c1ccc(Cl)cc1)C(Cl)(Cl)Cl", "activity change, negative = cytotoxicity": -6.29}
{"smiles": "CCCCCCCCn1sccc1=O", "Potency": "3.98 µM (active)"}
{"smiles": "CC(=O)[O-].CC(=O)[O-].O.O.[Cd+2]", "activity change, negative = cytotoxicity": -23.3}
{"smiles": "C=CC(=O)OCC(CO)(COC(=O)C=C)COC(=O)C=C", "Potency": "3.98 µM (active)"}
{"smiles": "CC/C(=C(\\c1ccccc1)c1ccc(OCCN(C)C)cc1)c1ccc(O)cc1", "Potency": "50.1 µM (active)"}
{"smiles": "O=C1C2(Cl)C3(Cl)C4(Cl)C(Cl)(Cl)C5(Cl)C3(Cl)C1(Cl)C5(Cl)C24Cl", "note": "(configuration not stated)", "Potency": "50.1 µM (active)"}
{"smiles": "CC(C)CC(C)Nc1ccc(Nc2ccccc2)cc1", "note": "(configuration not stated)", "Potency": "39.8 µM (active)"}
{"smiles": "ClC1=C(Cl)C2(Cl)C3C(Cl)C(Cl)CC3C1(Cl)C2(Cl)Cl", "note": "(configuration not stated)", "activity change, negative = cytotoxicity": -29.7}
{"smiles": "O=C(CCl)c1ccccc1", "Potency": "10 µM (active)"}
{"smiles": "COP(=O)(OC)O/C(=C\\Cl)c1cc(Cl)c(Cl)cc1Cl", "activity change, negative = cytotoxicity": -24.4}
{"smiles": "CN(C)c1ccc(N=O)cc1", "Potency": "1 µM (active)"}
